The source of these data is the supplement of paper PMC3334620.

Whole data set: some 33,000 sequences, median “E-score (-0.5 to 0.5)” near -0.0034, cut for the highest 2% near 0.25. What follows is part of a selection rich in the highest values, with near analogues and random picks from the rest.

For this experiment, the target named is T1, Yap3 (UniProt P38749).
T1 sequence: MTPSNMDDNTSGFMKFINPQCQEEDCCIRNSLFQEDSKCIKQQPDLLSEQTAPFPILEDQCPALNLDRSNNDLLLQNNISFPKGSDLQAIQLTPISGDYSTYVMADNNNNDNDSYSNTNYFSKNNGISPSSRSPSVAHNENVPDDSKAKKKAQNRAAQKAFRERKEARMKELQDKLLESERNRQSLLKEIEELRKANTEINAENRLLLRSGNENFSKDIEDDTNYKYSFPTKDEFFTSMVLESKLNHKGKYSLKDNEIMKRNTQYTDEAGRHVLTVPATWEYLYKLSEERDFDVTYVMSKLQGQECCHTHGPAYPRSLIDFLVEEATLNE
The experiment can be described thus: PBM E-score (8-mer binding enrichment) (E-score (-0.5 to 0.5)); higher = stronger / more preferred TF binding. Particulars: protein concentration: 100 nM; construct: GST-full length. As for the experimental part: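 Universal 'all 10-mer' protein binding microarrays (Agilent AMADID 015681) probed with GST-tagged S. cerevisiae TFs (full-length or DBD) made by in vitro transcription/translation (PURExpress), about 100-200 nM. Bound TF was detected with fluorescent anti-GST. Each ungapped 8-mer (which stands for itself and its reverse complement) is scored by the PBM enrichment score (E-score), a modified Wilcoxon-Mann-Whitney statistic from -0.5 to +0.5, computed with the Universal PBM Analysis Suite. Scale: above 0.35 generally sequence-specific binding.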
With AGCTACTA, the “PBM E-score” value came to 0.0917.

Regarding GCAATTAC, the “PBM E-score” value was 0.102.

With CTTAATAA, the “PBM E-score” value was determined as 0.275.

Take AATTATTC: the “PBM E-score” value is 0.256.

On to AAGGGGCA, for which the “PBM E-score” value is -0.105.

In the case of GAAATATC, the “PBM E-score” value came out at 0.0879.

ATGACAAA: the “PBM E-score” value was determined as 0.307.

CTTTATAC: the “PBM E-score” value is 0.114.

Turning to CCGCATCA, the “PBM E-score” value was -0.0944.

As to ACGGAAAC, the “PBM E-score” value is -0.079.

GATATACA: the “PBM E-score” value is 0.187.

Regarding GTGTCGAA, the “PBM E-score” value came out at -0.0549.

In the case of TGGGGACA, the “PBM E-score” value turned out to be -0.0974.

In the case of TCAAAGAA, the “PBM E-score” value turned out to be -0.0713.

CCGTGAGA: the “PBM E-score” value was -0.162.

As to AGAATCGG, the “PBM E-score” value was -0.0519.

Consider CTTTGATC, for which the “PBM E-score” value is -0.0556.

Turning to AATGCCAG, the “PBM E-score” value is -0.00344.

Consider CTTACTTA, for which the “PBM E-score” value is 0.113.

For AATGCAAG, the “PBM E-score” value was found to be 0.0231.

As for GGCTTATA, the “PBM E-score” value was -0.00779.

With AAGCGCTT, the “PBM E-score” value turned out to be 0.321.

As for GTAATTAA, the “PBM E-score” value turned out to be 0.259.

Regarding AACTCAAA, the “PBM E-score” value was determined as 0.187.

Take ACTCGAGC: the “PBM E-score” value was found to be 0.0632.

For the sequence ACCATAAT, the “PBM E-score” value was 0.264.

As for GCAACAAA, the “PBM E-score” value is 0.193.

For ACATCGAT, the “PBM E-score” value was 0.0921.

On to TAAATAAA, for which the “PBM E-score” value was 0.282.

In the case of GAAATTCC, the “PBM E-score” value turned out to be 0.0452.

For the sequence ACGAGGCT, the “PBM E-score” value was found to be 0.117.

On to ATTACGCG, for which the “PBM E-score” value was determined as 0.311.

Turning to GGAGTAAC, the “PBM E-score” value came out at -0.103.

Turning to CGATGGCC, the “PBM E-score” value is -0.0485.

For ACTAAATC, the “PBM E-score” value is 0.198.

For AGTATTAT, the “PBM E-score” value is 0.1.

For CTACTACA, the “PBM E-score” value turned out to be 0.225.

For the sequence TGAGACAA, the “PBM E-score” value was found to be 0.0572.

In the case of TAGAGCTA, the “PBM E-score” value worked out at -0.0728.

Turning to AAATATTA, the “PBM E-score” value was found to be 0.349.

With GATATTAA, the “PBM E-score” value is 0.212.

As to ATAATAAG, the “PBM E-score” value is 0.194.

On to AATAGTAG, for which the “PBM E-score” value is 0.206.

Regarding AGACCTGG, the “PBM E-score” value was -0.0312.

For the sequence ACGCGCTA, the “PBM E-score” value turned out to be 0.0658.

Regarding GAGAGAAA, the “PBM E-score” value worked out at 0.0853.

Turning to CGGGTAAC, the “PBM E-score” value was -0.0884.

Take ATAATCAG: the “PBM E-score” value is 0.126.

Turning to CATAATAC, the “PBM E-score” value is 0.24.

In the case of ATTGTCCG, the “PBM E-score” value is 0.216.

Turning to TCCTGTCA, the “PBM E-score” value is -0.0145.

Take AAAGAGCA: the “PBM E-score” value came to 0.132.

For CCTAAATA, the “PBM E-score” value came to -0.122.

For GCAAAAGC, the “PBM E-score” value turned out to be 0.0339.

As to ATTAGTGA, the “PBM E-score” value stood at 0.179.

With AGCGATTA, the “PBM E-score” value was 0.00413.

As to AATTTCCG, the “PBM E-score” value is 0.237.

Turning to CTGGTTGA, the “PBM E-score” value was -0.256.

On to GCGCGCGC, for which the “PBM E-score” value came to 0.29.

Turning to GTATCAAA, the “PBM E-score” value was 0.187.

For ATACTAAA, the “PBM E-score” value came out at 0.188.

Regarding GCGGCCTA, the “PBM E-score” value was -0.0845.

For TCACAAAA, the “PBM E-score” value was determined as 0.206.

With AACTCATT, the “PBM E-score” value came to 0.0581.

On to GTATAACA, for which the “PBM E-score” value stood at 0.133.

With CGAGAGTA, the “PBM E-score” value worked out at 0.0233.

ACAAATAC: the “PBM E-score” value was found to be 0.293.

Take AATAACAG: the “PBM E-score” value is 0.149.

AAAATGAA: the “PBM E-score” value stood at 0.208.

With ATGCTACC, the “PBM E-score” value is 0.0357.

In the case of ATTAGACG, the “PBM E-score” value is 0.104.

Turning to CGAACAAG, the “PBM E-score” value stood at 0.0425.

For the sequence GTTATTTA, the “PBM E-score” value amounted to 0.165.

Regarding AAGTAAAT, the “PBM E-score” value worked out at 0.26.

As to CACATAAC, the “PBM E-score” value is -0.0392.

For CTAATTGA, the “PBM E-score” value was determined as 0.0727.

ATCCCATA: the “PBM E-score” value was -0.106.

TAACCCGA: the “PBM E-score” value amounted to -0.0757.

As to ATACTTAC, the “PBM E-score” value is 0.0503.

On to GCGTTGCA, for which the “PBM E-score” value was -0.112.

Turning to CTTTAATA, the “PBM E-score” value worked out at 0.285.

Take AAATGATT: the “PBM E-score” value is 0.19.

Consider ATTATAAT, for which the “PBM E-score” value amounted to 0.319.

For the sequence AGGCTATC, the “PBM E-score” value is -0.203.

Consider GTAATCTA, for which the “PBM E-score” value turned out to be 0.319.

As to AAGTTATG, the “PBM E-score” value turned out to be 0.256.
